About 6,400 (1.6%) of roughly 410,000 compounds were called active. Another 20% or so got no clear call; they are omitted. The entries come from a sample that favours actives as a whole. Entries that show only a call come without a potency. A number with no mark means an inactive call. Calls follow the shape of the dose curve; as a rule, active = well fitted inhibition curve with a large enough effect; inconclusive = small, poorly fitted or top-dose-only effect; inactive = no such curve, though single readings can be large or run the other way.
Biological target: Glucagon-like peptide 1 receptor (Homo sapiens) (UniProt P43220)
Experiment: qHTS of GLP-1 Receptor Inverse Agonists (Inhibition Mode); also: nearly all actives have a fitted effect of over 55% in size
Settings: HEK293 GLP-1R CRE-luciferase, luminescence, 24 h, GLP-1R form is constitutively active; series mostly up to 38.3 µM
How it was run: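 HEK293 cells stably co-expressing a cAMP-responsive luciferase reporter and constitutively active GLP-1R were seeded, incubated 12 h, then exposed to compounds for 24 h at 37 C. Luminescence was read 12 min after detection reagent; inverse agonists lower signal.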
Potency is read from the fitted curve at half-maximal effect.

Chain of Glucagon-like peptide 1 receptor (Homo sapiens) (P43220 whole entry, looked up): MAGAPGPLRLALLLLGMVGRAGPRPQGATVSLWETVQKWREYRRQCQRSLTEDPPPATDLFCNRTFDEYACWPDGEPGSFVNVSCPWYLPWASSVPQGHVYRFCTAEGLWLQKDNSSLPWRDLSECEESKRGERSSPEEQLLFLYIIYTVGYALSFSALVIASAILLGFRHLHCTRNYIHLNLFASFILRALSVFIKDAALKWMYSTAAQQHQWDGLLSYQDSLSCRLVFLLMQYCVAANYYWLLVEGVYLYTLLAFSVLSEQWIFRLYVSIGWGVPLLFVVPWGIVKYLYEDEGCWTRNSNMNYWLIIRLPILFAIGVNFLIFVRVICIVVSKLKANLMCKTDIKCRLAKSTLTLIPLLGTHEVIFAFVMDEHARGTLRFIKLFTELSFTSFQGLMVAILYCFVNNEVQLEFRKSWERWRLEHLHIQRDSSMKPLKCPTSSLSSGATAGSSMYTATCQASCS

| SMILES | Potency | activity change, negative = inhibition |
| --- | --- | --- |
| O=C(Nc1ccc(S(=O)(=O)Nc2nccs2)cc1)c1cc(-c2ccncc2)nc2ccccc12 | inactive | – |
| O=C(C1CCCN(S(=O)(=O)c2ccc([N+](=O)[O-])cc2)C1)N1CCCCC1 (centres undefined) | inactive | – |
| O=C(CSCc1ccc(Cl)cc1)N1CCN(Cc2ccc3c(c2)OCO3)CC1 | 10 µM (active) | – |
| CC(=O)c1ccc(S(=O)(=O)Nc2ccc(C(=O)NCC(c3ccccc3)N(C)C)cc2)cc1 (centres undefined) | inactive | – |
| Cn1nc(N)c2ncc(C(Cl)(Cl)Cl)nc21 | inactive | – |
| O=C(c1[nH]ncc1-c1ccc(Cl)cc1)C1CO1 (centres undefined) | 11.2 µM (active) | – |
| CCCC(=O)NC(Nc1ccccc1OC)C(Cl)(Cl)Cl (centres undefined) | inactive | – |
| Cc1cccc(N2CCN(C(=O)c3cccc(N4C(=O)C5C6C=CC(C6)C5C4=O)c3)CC2)c1C (centres undefined) | inactive | – |
| OC[C@@H]1CN(C2CCCC2)C[C@H](n2cnc3c(NC4CCC4)ncnc32)O1 | inactive | – |
| Cc1ccc(C)c(OCC(=O)N2CCN(C(=O)c3ccco3)CC2)c1 | inactive | – |
| Cc1ccc(S(=O)(=O)N(Cc2nc(-c3ccc(Cl)cc3)no2)C2CCCCC2)cc1 | 10 µM (active) | – |
| COc1ccc(C(O)c2nc(-c3ccc(OC)nc3)cs2)cc1 (centres undefined) | inactive | – |
| O=C(NCCN1CCOCC1)c1ccc2c(c1)N(Cc1cccc(Cl)c1)C(=O)c1ccccc1S2(=O)=O | inactive | – |
| CCc1cccc(NC(=O)CCCN2C(=O)C(c3ccccc3)Oc3cccnc32)c1 (centres undefined) | 7.94 µM (active) | – |
| CC1(C(=O)NS(=O)(=O)c2cccc(OC(F)F)c2)CCN1C(=O)COc1ccc(Cl)cc1 (centres undefined) | inactive | – |
| CCCN1CCc2nc(N3CCN(C)CC3)ncc2C1 | inactive | – |
| CCOc1ccc(CN2CCCN(C)CC2)cc1 | inactive | – |
| C[C@H](O)[C@@H]1C(=O)N2CCc3c([nH]c4ccccc34)[C@@H]2C[C@@H]1N(C)C(=O)Nc1ccc(F)cc1 | inactive | – |
| O=C1c2ccccc2C(=O)N1Cc1cc(-c2ccccc2Cl)no1 | inactive | – |
| CCOC(=O)C1(C)CCCN(C(=O)c2cccc(Cl)c2)C1 (centres undefined) | inactive | – |
| CCN(CC)CCCNC(=O)c1ccc2c(=O)n(Cc3ccc4c(c3)OCO4)c(=S)[nH]c2c1 | – | -18.1% [at 7.66 µM] |
| O=C(C(=O)N1CCC(c2ccccc2)CC1)c1ccccc1 | inactive | – |
| CC1(C(=O)NS(=O)(=O)c2ccccc2)CCN1C(=O)c1ccccc1 (centres undefined) | inactive | – |
| Cc1cc(N)n(-c2ccc(S(=O)(=O)N3CCCC3)cc2[N+](=O)[O-])n1 | inactive | – |
| C[C@@H]1CN([C@@H](C)CO)C(=O)c2c(c3ccccc3n2C)-c2ccccc2CO[C@H]1CN(C)C(=O)C1CC1 | inactive | – |

| SMILES | Potency | activity change, negative = inhibition |
| --- | --- | --- |
| COc1ccccc1C(=O)NC(=S)NC12CC3CC(CC(C3)C1)C2 | inactive | – |
| CC(=O)Nc1ccc2c3c(ccc([N+](=O)[O-])c13)CC2 | inactive | – |
| COc1ccc(Cl)cc1NC(=O)CN(C)C(=O)c1ccc2n[nH]nc2c1 | inactive | – |
| COc1ccc(-c2ccc(CN3C(C(C)C)C(=O)N(Cc4cn(CC5CCCCC5)nn4)CCS3(=O)=O)cc2)cn1 (centres undefined) | inactive | – |
| OCCN1CCN(c2ncnc3c2ncn3[C@H]2CN(Cc3ccco3)C[C@@H](CO)O2)CC1 | inactive | – |
| COc1ccc(NC(=O)CCN2CCN(CCO)CC2)cc1 | inactive | – |
| COc1ccccc1CNC(=O)c1cc(-c2cc(F)ccc2OC)n[nH]1 | inactive | – |
| O=C(c1ccccc1)N1CCN(c2cc(-c3ccccc3)nc3cc(-c4cccc(Cl)c4)nn23)CC1 | inactive | – |
| Cc1csc(NC(=O)c2ccc(C)s2)n1 | inactive | – |
| COc1cc(NC(=O)c2cc(C3CC3)nc3c2c(C)nn3-c2ccccc2)cc(OC)c1 | 10 µM (active) | – |
| CC(=O)Nc1cccc(-c2csc(Nc3cccc(C)n3)n2)c1 | inactive | – |
| Cc1cc(F)ccc1N1CCC(N2CCN(C)C(CCO)C2)CC1 (centres undefined) | 4.47 µM (active) | – |
| CC1=C(C(=O)N(C)C)CC(CC(=O)NCCc2ccccn2)C(=O)N1CCC1=CCCCC1 (centres undefined) | inactive | – |
| CCc1nc2ccc(C(=O)NCCNC(C)=O)cn2c1N(CC)Cc1cccc(Br)c1 | inactive | – |
| CCc1cccc(CC)c1N1C(=O)CC(Sc2ccccc2N)C1=O (centres undefined) | inactive | – |
| Cc1ccccc1N1CCN(Cc2nc(Cc3ccccc3F)no2)CC1 | 11.2 µM (active) | – |
| COc1cc(SC)ccc1C(=O)Nc1nc(C)cs1 | 1.12 µM (active) | – |
| CC(OC(=O)c1cccnc1Cl)C(=O)NC1CCCCC1 (centres undefined) | inactive | – |
| C[C@H]1CN([C@@H](C)CO)C(=O)CCCn2cc(nn2)CO[C@@H]1CN(C)S(=O)(=O)c1ccccc1C#N | inactive | – |
| Cc1csc(=O)n1CCC(=O)OCC(=O)Nc1ccc(N2CCOCC2)cc1 | inactive | – |
| CCC[C@@H]1C[C@@]1(CCC)[C@@H](NC(=O)c1ccccc1)c1ccc(C(=O)OC)cc1 | 5.01 µM (active) | – |
| Cc1cc(C)c(NC(=O)C[N+](C)(C)CC(O)COc2cccc3ccccc23)c(C)c1 (centres undefined) | inactive | – |
| NC(=O)Cn1cc(/C=N\NS(=O)(=O)c2ccccc2)c2ccccc21 | inactive | – |
| CCOc1ccc(NS(=O)(=O)c2ccc(C(=O)NCC3CCCO3)cc2)cc1 (centres undefined) | inactive | – |
| CC1(C(=O)NS(=O)(=O)c2cccc(F)c2)CCN1C(=O)c1cccc2ccccc12 (centres undefined) | inactive | – |

| SMILES | Potency | activity change, negative = inhibition |
| --- | --- | --- |
| COc1cccc(CN(C)C(=O)CC[C@H]2O[C@@H](n3cnc4c(NC(=O)c5ccccc5)ncnc43)[C@H](O)[C@@H]2O)c1 | inactive | – |
| Cc1ccc(C)c(NC(=S)NNC(=O)c2csc(C)c2)c1 | inactive | – |
| Cc1cc(=O)c2ccc(NC(=O)c3ccccc3)cc2[nH]1 | inactive | – |
| O=S1(=O)CC(N2CCN(CCO)CC2)CN1Cc1cn(Cc2cccc(Cl)c2)nn1 (centres undefined) | inactive | – |
| CCN(CC)CCCNC(=O)c1cn(C)c2ccc(S(=O)(=O)N(C)C3CCCCC3)cc2c1=O | inactive | – |
| CCc1noc(C)c1C(=O)OCC(=O)c1ccc(NC(=O)CC(C)C)cc1 | inactive | – |
| CC1CN(C(=O)c2cccc(NS(=O)(=O)c3ccc(Br)cc3)c2)CC(C)O1 (centres undefined) | inactive | – |
| Cc1ccc(S(=O)(=O)N(CCc2ccccc2)c2ccc3c(c2)C2CC3CCN2C(=O)OCc2ccccc2)cc1 (centres undefined) | inactive | – |
| COc1ccc(NC(=O)c2cc(-c3ccc(C)o3)nc3ccccc23)cc1 | inactive | – |
| COc1ccc(Cl)cc1NC(=O)CN(C)C(=O)c1cc2ccccc2cc1OC | 10 µM (active) | – |
| Cc1ccc(CNC(=O)CSc2c3c(nc4cc(Cl)ccc24)CCCC3)cc1 | inactive | – |
| COc1ccc(C(O)c2nc(-c3ccc4c(c3)OCO4)cs2)cc1 (centres undefined) | inactive | – |
| O=C(C=CC(=O)Nc1ccc(F)cc1F)Nc1ccc(F)cc1F | inactive | – |
| CCCCCOc1ccc(CSC2=NCCN2)cc1[N+](=O)[O-] | 3.98 µM (active) | – |
| CCOC(=O)C1(S(=O)(=O)c2ccc(Cl)cc2)CCN(Cc2ccccc2)CC1 | inactive | – |
| O=C(NCc1ccccc1)C1=C[C@@H](c2ccccc2)C[C@@H](OCCCCO)O1 | inactive | – |
| N#Cc1ccc(Oc2cc(C(F)(F)F)nc(-c3ccccn3)n2)cc1 | inactive | – |
| COc1ccc(NC(=O)CN2C(=O)C(c3ccccc3)=NC23CCCCCC3)cc1OC | inactive | – |
| CC1(C)OC(=O)C2=C(C[C@@H](C3CC3)O[C@H]2c2ccc(Cl)cc2)O1 | inactive | – |
| O=c1[nH]cnc2c1c(-c1ccccc1)cn2-c1ccc(F)cc1 | inactive | – |
| CN1CCN(S(=O)(=O)c2ccc(N3CCN(c4ccccc4O)CC3)c([N+](=O)[O-])c2)CC1 | 10 µM (active) | – |
| Nc1nonc1-n1nnc(C(=O)N/N=C/c2c[nH]c3ccccc23)c1-c1ccccc1 | 12.6 µM (active) | – |
| c1ccc(-c2ccc(OCCN3CCOCC3)cc2)cc1 | inactive | – |
| CCN(CC(=O)NCc1cccs1)S(=O)(=O)c1ccc(NC(C)=O)cc1 | inactive | – |
| c1ccc(-c2csc(N3CCc4ccccc4C3)n2)cc1 | inactive | – |

| SMILES | Potency | activity change, negative = inhibition |
| --- | --- | --- |
| COCOCCn1cc(CN2CCS(=O)(=O)N(Cc3ccc(-c4cccc(N(C)C)c4)cc3)C(CC(C)C)C2=O)nn1 (centres undefined) | inactive | – |
| CN(C)C(=O)c1cccc(-c2cnc3c(NC=O)cc(-c4ccc(C(=O)N5CCOCC5)cc4)cn23)c1 | inactive | – |
| CN(C)CCCn1c(SCCN2C(=O)c3ccccc3C2=O)nc2ccccc2c1=O | inactive | – |
| Cc1cc(C)n2c(NCc3ccccc3)c(CC(C)C)nc2n1 | inactive | – |
| COC(=O)Nc1nc2ccc(Sc3ccccc3)cc2[nH]1 | 1.12 µM (active) | – |
| CC(C)c1ccc2c(c1)c(SC(C)(C)C)c(CC(C)(C)C(=O)O)n2Cc1ccc(Cl)cc1 | 2.82 µM (active) | – |
| Cc1ccc(CCNC(=O)C2CCN(c3nnc(-n4cccc4CNc4ccc(C)cc4)s3)CC2)cc1 | 4.47 µM (active) | – |
| CCCCN(C)C(=O)C1CCN(Cc2ccccn2)CC1 | inactive | – |
| O=C(c1cccs1)N1CCN(Cc2ccc3c(c2)OCO3)CC1 | inactive | – |
| COC(=O)C[C@@H]1C=C[C@@H](NC(=O)c2ccc3c(c2)OCO3)[C@@H](CO)O1 | inactive | – |
| CCC(C)Sc1nc2c(c(=O)[nH]c(=O)n2C)n1CC(O)COc1cccc2ccccc12 (centres undefined) | inactive | – |
| O=C1C(Sc2cccc(F)c2)=C[C@@]2(O)CC[C@@H](O)[C@]1(Sc1cccc(F)c1)[C@H]2O | inactive | – |
| Cc1[nH]c2ccccc2c1C(=O)c1cc([C@H](NC(=O)OC(C)(C)C)C(C)C)sc1N | 10 µM (active) | – |
| Cc1cc(Cl)ccc1OCCCC(=O)NCc1ccccn1 | inactive | – |
| CCc1nc2c(OCC(N)=O)cccn2c1N(C)C(=O)c1ccc(OC)cc1 | inactive | – |
| CC1(C(=O)NCc2ccccc2)CSCC(=O)N1CCCn1ccnc1 (centres undefined) | inactive | – |
| O=[N+]([O-])c1ccc(N2CCOCC2)cc1 | inactive | – |
| Cc1ccc(CN(Cc2cccnc2)C(=S)Nc2cc(Cl)ccc2C)cc1 | 10 µM (active) | – |
| CCCCNC(=O)c1nc(C2CCN(S(=O)(=O)c3ccc(F)c(F)c3)CC2)oc1-c1cccc(C(F)(F)F)c1 | inactive | – |
| Oc1c(Br)cccc1/C=N/Nc1c(F)c(F)c(F)c(F)c1F | inactive | – |
| OC(CNCC1CCCO1)Cn1c2ccc(Br)cc2c2cc(Br)ccc21 (centres undefined) | 5.62 µM (active) | – |
| Cn1c(C(=O)NCCCN2CCN(c3cccc(Cl)c3)CC2)cc2c(=O)n(C)c3ccccc3c21 | inactive | – |
| Cc1ccc(OCc2nnc(SC3CCc4ccccc4C3=O)n2C)cc1 (centres undefined) | 7.08 µM (active) | – |
| N=C(N)SCc1cccc2ccccc12 | 10 µM (active) | – |

— PubChem BioAssay AID624417 (National Center for Advancing Translational Sciences (NCATS), 2012)
